The record followed here is ChEMBL document CHEMBL3988442, “University of Dundee, Small-Polar-MMV Screening Library” (2021).

Design in all cases: scale not given: direction of the effect not stated beside the values
In assay [1] the target is Protein translocase subunit SecA (Escherichia coli (strain K12)) (UniProt P10408). The assay is described as follows: Assay to Identify E. coli SecA ATPase Inhibitors. Format: functional. The settings on record: 30 µM.
The target in assay [2] is T1, Ubiquitin-activating enzyme e1, putative (Leishmania donovani (strain BPK282A1)) (UniProt E9BSI1).
T1 sequence (whole entry): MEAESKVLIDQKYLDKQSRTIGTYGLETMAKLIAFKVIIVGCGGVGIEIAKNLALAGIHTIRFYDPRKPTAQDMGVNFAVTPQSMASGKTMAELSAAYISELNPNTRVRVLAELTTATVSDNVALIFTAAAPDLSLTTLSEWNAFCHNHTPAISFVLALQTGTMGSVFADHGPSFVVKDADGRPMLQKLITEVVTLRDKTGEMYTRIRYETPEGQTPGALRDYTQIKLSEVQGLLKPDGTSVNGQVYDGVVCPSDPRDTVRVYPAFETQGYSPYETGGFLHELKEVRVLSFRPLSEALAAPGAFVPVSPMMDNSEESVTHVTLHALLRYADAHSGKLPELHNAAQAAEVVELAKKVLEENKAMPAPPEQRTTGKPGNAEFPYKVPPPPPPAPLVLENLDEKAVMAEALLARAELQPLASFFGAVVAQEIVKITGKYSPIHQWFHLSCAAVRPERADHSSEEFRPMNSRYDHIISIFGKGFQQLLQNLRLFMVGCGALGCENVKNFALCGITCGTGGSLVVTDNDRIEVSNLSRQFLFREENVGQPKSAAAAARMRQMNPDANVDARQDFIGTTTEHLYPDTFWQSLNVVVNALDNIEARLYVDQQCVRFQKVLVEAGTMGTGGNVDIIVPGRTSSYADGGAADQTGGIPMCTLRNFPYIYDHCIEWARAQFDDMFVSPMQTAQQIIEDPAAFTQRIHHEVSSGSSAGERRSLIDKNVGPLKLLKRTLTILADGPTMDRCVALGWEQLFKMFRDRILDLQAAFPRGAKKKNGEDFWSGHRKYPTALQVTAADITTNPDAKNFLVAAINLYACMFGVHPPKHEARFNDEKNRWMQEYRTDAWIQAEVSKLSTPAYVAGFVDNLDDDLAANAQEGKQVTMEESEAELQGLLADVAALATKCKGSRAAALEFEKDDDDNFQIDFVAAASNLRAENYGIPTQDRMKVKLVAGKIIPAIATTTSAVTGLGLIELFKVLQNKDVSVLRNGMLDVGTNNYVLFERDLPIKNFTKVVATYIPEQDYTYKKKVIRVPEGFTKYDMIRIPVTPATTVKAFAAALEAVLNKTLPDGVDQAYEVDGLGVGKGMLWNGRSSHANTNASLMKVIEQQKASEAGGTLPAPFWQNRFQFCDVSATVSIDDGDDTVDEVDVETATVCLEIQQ
Nature of the assay: Leishmania donovani Ubiquitin Activating Enzyme (LdE1). In kind it is functional. To be noted: 30 µM.

The target of assay [3] is AMP-activated protein kinase, AMPK (Homo sapiens) (UniProt P54646+O43741+P54619+Q9UGJ0+Q9Y478+Q13131+Q9UGI9). Nature of the assay: AMP-dependent Kinase enzyme assay. An in vitro enzyme assay that detects ADP turnover that is directly proportional to AMPK activity. This uses naive AMPK that is activated during the assay with MK-8722. The settings on record: 30 µM. In kind it is functional.

The target in assay [4] is Sialic acid-binding Ig-like lectin 9 (Homo sapiens) (UniProt Q9Y336). Nature of the assay: Hs-Siglec9 ALPHAscreen SOP 20170721. To be noted: 10 µM. A general note: In Alpha technology, singlet oxygen from a donor bead excites a nearby acceptor bead.
Sialic acid-binding Ig-like lectin 9 (Homo sapiens), sequence (Q9Y336 whole entry): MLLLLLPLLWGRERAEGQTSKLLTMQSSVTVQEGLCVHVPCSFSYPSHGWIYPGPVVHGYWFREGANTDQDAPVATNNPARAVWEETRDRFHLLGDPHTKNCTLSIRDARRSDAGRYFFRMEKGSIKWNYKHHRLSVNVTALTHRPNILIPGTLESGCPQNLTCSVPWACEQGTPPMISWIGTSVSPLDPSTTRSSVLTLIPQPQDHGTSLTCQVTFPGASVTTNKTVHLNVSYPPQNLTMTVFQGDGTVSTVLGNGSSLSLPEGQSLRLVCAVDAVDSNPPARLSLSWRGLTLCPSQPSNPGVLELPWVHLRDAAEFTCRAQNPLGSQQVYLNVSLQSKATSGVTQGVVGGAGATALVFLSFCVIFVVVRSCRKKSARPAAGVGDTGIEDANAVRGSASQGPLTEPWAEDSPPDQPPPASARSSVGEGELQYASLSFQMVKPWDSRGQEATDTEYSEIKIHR
For a further assay, the system named is Trypanosoma cruzi. Nature of the assay: Trypanosoma cruzi phosphomannomutase and mannose-1-phosphate guanylyltransferase assay. Format: functional. To be noted: 10 µM.
Assay [5] addresses T2, Arginase-2, mitochondrial (Homo sapiens) (UniProt P78540).
T2 sequence (whole entry): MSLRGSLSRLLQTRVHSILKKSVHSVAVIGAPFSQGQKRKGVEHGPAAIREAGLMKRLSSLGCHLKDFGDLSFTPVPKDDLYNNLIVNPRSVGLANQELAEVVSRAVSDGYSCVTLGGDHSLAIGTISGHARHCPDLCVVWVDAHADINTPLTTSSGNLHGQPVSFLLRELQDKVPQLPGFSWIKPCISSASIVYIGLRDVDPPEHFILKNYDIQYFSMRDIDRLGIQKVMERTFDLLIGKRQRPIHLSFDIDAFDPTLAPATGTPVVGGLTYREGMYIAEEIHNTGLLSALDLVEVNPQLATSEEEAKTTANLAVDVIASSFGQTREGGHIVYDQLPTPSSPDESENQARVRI
The assay is described as follows: in vitro enzyme assay to detect the production of urea directly proportional to the activity of Arginase II. Note: in the data most compounds retested in dose-response had high values. In kind it is functional. The settings on record: 33.3 µM.

Assay [6] deals with T3, Proteasome subunit beta (Trypanosoma cruzi) (UniProt O96673).
T3 sequence (whole entry): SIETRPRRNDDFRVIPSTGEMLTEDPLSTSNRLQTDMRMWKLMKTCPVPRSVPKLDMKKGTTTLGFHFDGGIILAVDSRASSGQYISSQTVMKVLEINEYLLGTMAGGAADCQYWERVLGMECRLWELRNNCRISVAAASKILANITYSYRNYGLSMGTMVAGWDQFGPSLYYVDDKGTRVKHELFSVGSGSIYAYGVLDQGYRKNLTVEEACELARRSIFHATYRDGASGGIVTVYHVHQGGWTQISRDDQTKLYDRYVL
The assay is described as follows: Trypanosoma cruzi proteasome chymotrypsin-like activity (TcProtChymo) assay. Note: in the data most compounds retested in dose-response had high values. In kind it is functional. To be noted: 9.37 µM.

For a further assay, the species on record is Homo sapiens. Nature of the assay: To identify inhibition of the IFN signalling (Jak-Stat) pathway via expression of an eGFP reporter gene under the control of an IFN-stimulated response element (ISRE) containing MxA promoter. In kind it is functional. The settings on record: 30 µM. (In general: In a reporter assay the amount or activity of a reporter protein is the signal.)

The target in assay [7] is T4, Tyrosyl-tRNA synthetase, putative (Trypanosoma cruzi (strain CL Brener)) (UniProt Q4DSP6).
T4 sequence (whole entry): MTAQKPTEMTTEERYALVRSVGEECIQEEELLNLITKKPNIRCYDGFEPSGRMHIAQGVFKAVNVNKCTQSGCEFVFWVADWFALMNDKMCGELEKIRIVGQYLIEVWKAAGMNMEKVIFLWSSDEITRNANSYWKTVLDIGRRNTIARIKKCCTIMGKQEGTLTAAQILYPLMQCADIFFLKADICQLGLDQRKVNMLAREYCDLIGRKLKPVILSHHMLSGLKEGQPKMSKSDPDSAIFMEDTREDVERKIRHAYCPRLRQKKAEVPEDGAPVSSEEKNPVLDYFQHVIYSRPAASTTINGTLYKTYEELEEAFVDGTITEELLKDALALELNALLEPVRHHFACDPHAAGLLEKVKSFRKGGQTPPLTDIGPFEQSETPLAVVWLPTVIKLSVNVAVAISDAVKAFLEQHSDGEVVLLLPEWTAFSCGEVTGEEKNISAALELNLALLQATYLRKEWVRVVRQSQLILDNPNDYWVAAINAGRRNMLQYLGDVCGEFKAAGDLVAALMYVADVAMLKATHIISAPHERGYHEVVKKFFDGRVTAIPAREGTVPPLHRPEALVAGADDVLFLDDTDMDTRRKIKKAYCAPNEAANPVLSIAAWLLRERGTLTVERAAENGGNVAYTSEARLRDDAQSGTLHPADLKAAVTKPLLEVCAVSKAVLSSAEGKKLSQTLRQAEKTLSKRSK
Nature of the assay: Trypanosoma cruzi tyrosyl tRNA synthetase (TcYRS) _High Tyrosine SOP. Note: in the data most compounds retested in dose-response had high values. The settings on record: 30 µM. Format: functional.

Assay [8] concerns the target T4, Tyrosyl-tRNA synthetase, putative (Trypanosoma cruzi (strain CL Brener)). Nature of the assay: Trypanosoma cruzi tyrosyl tRNA synthetase (TcYRS) SOP. To be noted: 30 µM. In kind it is functional.
The target of assay [9] is Chromo domain-containing protein 1 (Saccharomyces cerevisiae (strain ATCC 204508 / S288c) (Baker's yeast)) (UniProt P32657). Nature of the assay: ScCHD-1 Enzyme Inhibition Assay. Note: in the data most compounds retested in dose-response had high values. The settings on record: 30 µM. Format: functional.
Chromo domain-containing protein 1 (Saccharomyces cerevisiae (strain ATCC 204508 / S288c) (Baker's yeast)), sequence (P32657 whole entry, the tested form may be a part): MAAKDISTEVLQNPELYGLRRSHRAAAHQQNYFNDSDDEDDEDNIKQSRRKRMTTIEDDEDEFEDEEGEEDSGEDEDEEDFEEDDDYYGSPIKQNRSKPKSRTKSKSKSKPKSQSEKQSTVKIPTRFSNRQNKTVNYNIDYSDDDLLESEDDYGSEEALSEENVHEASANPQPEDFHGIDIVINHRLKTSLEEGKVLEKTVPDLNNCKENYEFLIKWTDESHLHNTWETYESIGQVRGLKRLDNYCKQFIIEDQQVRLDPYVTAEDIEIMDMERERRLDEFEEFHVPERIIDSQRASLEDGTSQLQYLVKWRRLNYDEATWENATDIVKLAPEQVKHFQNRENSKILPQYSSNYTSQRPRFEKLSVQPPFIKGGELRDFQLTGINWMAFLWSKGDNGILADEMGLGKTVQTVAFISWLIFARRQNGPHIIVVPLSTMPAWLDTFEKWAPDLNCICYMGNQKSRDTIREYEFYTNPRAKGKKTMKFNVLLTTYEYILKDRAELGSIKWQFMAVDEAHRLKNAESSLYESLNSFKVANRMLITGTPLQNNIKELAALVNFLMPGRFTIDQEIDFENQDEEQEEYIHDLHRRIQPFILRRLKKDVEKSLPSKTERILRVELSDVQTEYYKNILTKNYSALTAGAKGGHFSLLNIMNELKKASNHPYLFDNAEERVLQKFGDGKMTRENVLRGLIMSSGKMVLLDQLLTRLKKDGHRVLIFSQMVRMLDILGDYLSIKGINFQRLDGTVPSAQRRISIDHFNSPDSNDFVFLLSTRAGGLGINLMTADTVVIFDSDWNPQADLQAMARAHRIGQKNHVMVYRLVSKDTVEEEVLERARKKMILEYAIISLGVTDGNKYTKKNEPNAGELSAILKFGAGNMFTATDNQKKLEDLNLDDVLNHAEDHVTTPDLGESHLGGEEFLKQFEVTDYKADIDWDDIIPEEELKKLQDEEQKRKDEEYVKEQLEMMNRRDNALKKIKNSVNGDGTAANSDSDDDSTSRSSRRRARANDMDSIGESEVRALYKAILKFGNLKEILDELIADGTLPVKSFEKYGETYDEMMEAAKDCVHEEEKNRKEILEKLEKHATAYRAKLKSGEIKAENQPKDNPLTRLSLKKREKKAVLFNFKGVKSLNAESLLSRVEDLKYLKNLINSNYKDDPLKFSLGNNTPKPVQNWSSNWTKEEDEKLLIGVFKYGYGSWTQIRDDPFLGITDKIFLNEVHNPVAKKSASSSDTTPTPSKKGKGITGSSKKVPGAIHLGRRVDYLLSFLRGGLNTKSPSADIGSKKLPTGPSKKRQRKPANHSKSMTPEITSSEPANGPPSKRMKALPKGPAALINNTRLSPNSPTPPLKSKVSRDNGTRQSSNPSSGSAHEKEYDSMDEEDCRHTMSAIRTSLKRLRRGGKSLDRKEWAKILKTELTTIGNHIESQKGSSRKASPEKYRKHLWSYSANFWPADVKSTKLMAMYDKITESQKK

Structures are written as SMILES. For some assays here: Measured potencies and affinities stand elsewhere.

Protein translocase subunit SecA (Escherichia coli (strain K12)), sequence (P10408 whole entry): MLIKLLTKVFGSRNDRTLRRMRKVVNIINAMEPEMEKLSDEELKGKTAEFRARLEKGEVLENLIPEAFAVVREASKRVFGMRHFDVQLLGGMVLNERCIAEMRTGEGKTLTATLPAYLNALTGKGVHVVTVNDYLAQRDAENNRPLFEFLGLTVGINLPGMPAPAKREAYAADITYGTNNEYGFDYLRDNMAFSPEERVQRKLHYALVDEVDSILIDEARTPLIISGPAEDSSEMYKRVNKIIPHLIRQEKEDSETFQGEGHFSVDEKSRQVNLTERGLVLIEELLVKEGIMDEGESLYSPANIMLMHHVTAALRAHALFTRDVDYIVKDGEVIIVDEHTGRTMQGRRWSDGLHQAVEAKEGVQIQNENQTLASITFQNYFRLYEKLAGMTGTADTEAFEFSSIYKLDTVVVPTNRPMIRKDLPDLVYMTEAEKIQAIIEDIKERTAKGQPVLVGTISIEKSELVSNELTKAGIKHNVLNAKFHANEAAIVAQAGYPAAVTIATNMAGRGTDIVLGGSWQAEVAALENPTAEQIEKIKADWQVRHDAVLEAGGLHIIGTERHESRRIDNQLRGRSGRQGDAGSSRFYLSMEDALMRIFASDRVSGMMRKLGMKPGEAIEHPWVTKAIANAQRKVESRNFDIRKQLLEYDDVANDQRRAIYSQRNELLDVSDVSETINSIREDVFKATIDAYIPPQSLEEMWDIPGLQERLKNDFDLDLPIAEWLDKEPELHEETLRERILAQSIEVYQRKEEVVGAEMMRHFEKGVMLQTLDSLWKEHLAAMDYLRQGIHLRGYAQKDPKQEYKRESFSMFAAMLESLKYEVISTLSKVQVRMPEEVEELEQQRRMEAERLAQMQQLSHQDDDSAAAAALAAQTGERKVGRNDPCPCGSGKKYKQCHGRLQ

Turning to `Cc1cc(NC(=O)CCc2ccsc2)n(C)n1`, the Percent Effect in assay [1] is -8.05%; in assay [2], 4.17%; in assay [3], -4.38%; in [4], -1.11%; in the assay with Trypanosoma cruzi, -3.98%; in assay [5], 3.97%. The Percent Effect in assay [6] is 17.7%; in the assay filed under Homo sapiens, -3.97%; in assay [7], 1.05%; in assay [8] it was 7.69%; in assay [9], -4.62%.
`CCc1nccn1C1CCCN(C(=O)c2cn3cccnc3n2)C1` (stereo not given): the Percent Effect in [1] is -1.83%; in assay [2] it was 2.7%; in [3], -8.93%; in assay [4], 1.79%; in the assay on Trypanosoma cruzi, -2.17%; in [5], 2.81%. The Percent Effect was -3.96% in [6]; -7.1% in the assay listed under Homo sapiens; 1.48% in assay [7]; -1.24% in [8]; 1.22% in [9].
For `CCC1CCCCN1C(=O)c1ccc2[nH]nnc2c1` (stereo not given), the Percent Effect in assay [1] is 0.483%; in assay [2], 0%; in assay [3], -3.81%; in assay [4] it was -0.908%; in the assay with Trypanosoma cruzi, -1.17%; in assay [5], 3.33%. In addition, the Percent Effect in assay [6] is 19.5%; in the assay filed under Homo sapiens it was 1.34%; in assay [7] it was 3.96%; in [8], -11%; in assay [9], -1.41%.
For the compound `CSCC(CCO)NC(=O)Nc1cc(C)ccc1C` (stereo not given), the Percent Effect is -3.37% in [1]; 2.74% in [2]; 0.417% in assay [3]; -7.14% in assay [4]; -7.83% in the assay with Trypanosoma cruzi; 4.09% in assay [5]. Besides, the Percent Effect was 15.3% in assay [6]; 5.34% in the assay listed under Homo sapiens; 1.07% in [7]; 5% in assay [8]; -3.27% in assay [9].
For the compound `O=C(Cc1cccc(Cl)c1)N[C@@H]1CCNC[C@H]1O`, the Percent Effect is -6.4% in assay [1]; 18.9% in assay [2]; -5.86% in assay [3]; 31.3% in assay [4]; 4.2% with Trypanosoma cruzi; 19.1% in assay [5]. Besides, the Percent Effect in assay [6] was 9.7%; in the assay listed under Homo sapiens, 0.775%; in [7], 5.38%; in [8] it was 16.1%; in assay [9] it was -13.7%.
For the compound `c1ccc(CC2CCN(Cc3ccnc(-c4cccnc4)n3)CC2)cc1`, the Percent Effect in [1] was 0.966%; in [2] it was -4.05%; in assay [3], 9.39%; in assay [4] it was 1.78%; in the assay on Trypanosoma cruzi it was 0.198%; in assay [5] it was 1.16%. In addition, the Percent Effect in assay [6] was -1.56%; in the assay listed under Homo sapiens, 18.1%; in [7], 4.3%; in [8] it was 6.49%; in [9], 7.16%.
Turning to `COc1c(CNCc2cccc(CS(C)(=O)=O)c2)c(C)nn1C`, the Percent Effect is -1.32% in [1]; 13.5% in assay [2]; -7.47% in [3]; -4.4% in [4]; -6.13% in the assay with Trypanosoma cruzi; 1.2% in assay [5]. Besides, the Percent Effect in assay [6] is 4.68%; in the assay filed under Homo sapiens, 4.32%; in [7] it was -0.493%; in assay [8], 11.1%; in [9], -6.98%.
Regarding `O=C(CCn1cnnc1)N1CCCC(c2ncc[nH]2)C1` (stereo not given), the Percent Effect in assay [1] was 1.63%; in assay [2], 5.48%; in assay [3], 11.6%; in assay [4] it was 0.524%; with Trypanosoma cruzi, -6.27%; in [5], 2.27%. For the same compound, the Percent Effect in [6] was 8.52%; in the assay filed under Homo sapiens it was 6.13%; in assay [7], 3.23%; in [8] it was 12.5%; in assay [9] it was -7.06%.
Turning to `COc1cccc(CN(C)C(=O)CCC(=O)c2ccc(Cl)cc2)c1OC`, the Percent Effect in [1] is -3.29%; in assay [2] it was -5.48%; in assay [3], -3.03%; in [4] it was 3.31%; with Trypanosoma cruzi, -0.992%; in [5] it was -7.58%. In addition, the Percent Effect in assay [6] is 6.59%; in the assay listed under Homo sapiens, 17%; in assay [7], 1.04%; in [8] it was 8.64%; in [9] it was -4.85%.
Turning to `CC(C)c1nc(C2CCCN2CCCc2nc3ccccc3o2)no1` (stereo not given), the Percent Effect in assay [1] was -2.74%; in assay [2], -8.11%; in [3], -9.61%; in assay [4], 9.51%; in the assay on Trypanosoma cruzi, 1.42%; in [5], -6.81%. For the same compound, the Percent Effect was -1.62% in assay [6]; 5.36% in the assay filed under Homo sapiens; 2.46% in assay [7]; -6.17% in assay [8]; 0.486% in assay [9].
